From paper PMC7862700, “An all-to-all approach to the identification of sequence-specific readers for epigenetic DNA modifications on cytosine”

Key:
Experiment in all cases: DAPPL (digital affinity profiling via proximity ligation, sequencing); 10 mM Tris-HCl pH 7.5, 50 mM NaCl, 1 mM DTT, 4% glycerol, room temperature, 30 min; GST-TFs on glutathione beads, 16-mer random dsDNA library, 0.1% formaldehyde crosslink after washing; high values mean tight binding
FEV = biological target: T1, FEV (Homo sapiens, UniProt Q99581 1-238); conditions: protein: recombinant; tags: N-terminal GST; dsDNA, one strand shown
T1 sequence: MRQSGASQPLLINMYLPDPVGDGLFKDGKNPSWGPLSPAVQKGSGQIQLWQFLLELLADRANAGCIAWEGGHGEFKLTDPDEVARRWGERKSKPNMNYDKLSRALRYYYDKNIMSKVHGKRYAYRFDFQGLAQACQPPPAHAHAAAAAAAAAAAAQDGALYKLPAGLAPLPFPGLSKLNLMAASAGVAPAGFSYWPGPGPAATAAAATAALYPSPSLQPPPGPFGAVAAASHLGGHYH
How it was run: (§1)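 The binding signal reported is, for every hexamer, its read frequency for a factor over its read frequency for the tag-only sample. Reads came from pools of yeast-expressed, GST-fused human transcription factors on glutathione beads, barcoded with DNA and mixed with that sample, which were incubated with 200 nmole of a random double-stranded 16-mer DNA library in Tris/NaCl/DTT/glycerol buffer at room temperature for 30 min. After washing, the pools were crosslinked with 0.1% formaldehyde, proximity-ligated with BsaI/T4 ligase for 1 h at 37 °C, PCR-amplified and sequenced on an Illumina NextSeq500.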

ETV5 = ETV5 (Homo sapiens, UniProt P41161 1-510); conditions: protein: recombinant; tags: N-terminal GST; dsDNA, one strand shown
Chain of ETV5 (P41161 whole entry): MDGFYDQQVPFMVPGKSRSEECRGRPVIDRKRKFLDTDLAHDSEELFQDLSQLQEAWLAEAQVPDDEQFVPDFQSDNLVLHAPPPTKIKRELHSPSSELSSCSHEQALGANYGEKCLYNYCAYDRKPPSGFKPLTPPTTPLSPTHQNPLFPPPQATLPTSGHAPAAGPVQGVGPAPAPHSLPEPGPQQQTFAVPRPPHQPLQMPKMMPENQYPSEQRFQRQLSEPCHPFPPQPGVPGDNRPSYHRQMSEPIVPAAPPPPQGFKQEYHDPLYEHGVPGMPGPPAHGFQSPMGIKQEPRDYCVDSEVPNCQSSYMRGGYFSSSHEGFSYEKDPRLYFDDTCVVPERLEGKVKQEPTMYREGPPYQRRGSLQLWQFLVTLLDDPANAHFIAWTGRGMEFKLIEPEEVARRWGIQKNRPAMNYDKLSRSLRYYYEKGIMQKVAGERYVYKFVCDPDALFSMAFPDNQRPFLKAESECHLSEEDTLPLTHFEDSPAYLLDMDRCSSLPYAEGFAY
How it was run: as §1

HSF1 = HSF1 (Homo sapiens, UniProt Q00613 1-529); conditions: protein: recombinant; tags: N-terminal GST; chain copies: 3; dsDNA, one strand shown
Chain of HSF1 (Q00613 whole entry): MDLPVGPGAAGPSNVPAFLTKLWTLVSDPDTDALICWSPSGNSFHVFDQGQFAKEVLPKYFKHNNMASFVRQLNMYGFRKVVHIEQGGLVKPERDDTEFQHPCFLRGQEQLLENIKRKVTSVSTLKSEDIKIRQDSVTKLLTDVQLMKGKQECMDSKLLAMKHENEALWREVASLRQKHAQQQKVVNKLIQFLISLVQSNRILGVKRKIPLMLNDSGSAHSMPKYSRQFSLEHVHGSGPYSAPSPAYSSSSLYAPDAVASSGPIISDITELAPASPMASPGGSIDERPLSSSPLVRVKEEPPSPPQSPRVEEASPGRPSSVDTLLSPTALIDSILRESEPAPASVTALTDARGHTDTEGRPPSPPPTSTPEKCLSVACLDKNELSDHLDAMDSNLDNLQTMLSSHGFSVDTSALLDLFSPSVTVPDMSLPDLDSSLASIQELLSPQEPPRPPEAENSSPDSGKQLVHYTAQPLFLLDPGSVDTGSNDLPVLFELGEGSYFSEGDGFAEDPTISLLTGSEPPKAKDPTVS
How it was run: as §1

SPIC = biological target: T2, SPIC (Homo sapiens, UniProt Q8N5J4 1-248); conditions: protein: recombinant; tags: N-terminal GST; dsDNA, one strand shown
T2 sequence: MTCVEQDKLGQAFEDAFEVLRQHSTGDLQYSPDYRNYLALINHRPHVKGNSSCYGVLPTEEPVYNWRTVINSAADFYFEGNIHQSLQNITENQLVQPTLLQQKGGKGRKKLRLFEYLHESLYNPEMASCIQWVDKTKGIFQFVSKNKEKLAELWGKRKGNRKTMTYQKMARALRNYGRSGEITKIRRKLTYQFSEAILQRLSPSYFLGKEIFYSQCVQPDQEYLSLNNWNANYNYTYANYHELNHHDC
How it was run: as §1

ELF4 = ELF4 (Homo sapiens, UniProt Q99607 1-663); conditions: protein: recombinant; tags: N-terminal GST; dsDNA, one strand shown
Chain of ELF4 (Q99607 whole entry): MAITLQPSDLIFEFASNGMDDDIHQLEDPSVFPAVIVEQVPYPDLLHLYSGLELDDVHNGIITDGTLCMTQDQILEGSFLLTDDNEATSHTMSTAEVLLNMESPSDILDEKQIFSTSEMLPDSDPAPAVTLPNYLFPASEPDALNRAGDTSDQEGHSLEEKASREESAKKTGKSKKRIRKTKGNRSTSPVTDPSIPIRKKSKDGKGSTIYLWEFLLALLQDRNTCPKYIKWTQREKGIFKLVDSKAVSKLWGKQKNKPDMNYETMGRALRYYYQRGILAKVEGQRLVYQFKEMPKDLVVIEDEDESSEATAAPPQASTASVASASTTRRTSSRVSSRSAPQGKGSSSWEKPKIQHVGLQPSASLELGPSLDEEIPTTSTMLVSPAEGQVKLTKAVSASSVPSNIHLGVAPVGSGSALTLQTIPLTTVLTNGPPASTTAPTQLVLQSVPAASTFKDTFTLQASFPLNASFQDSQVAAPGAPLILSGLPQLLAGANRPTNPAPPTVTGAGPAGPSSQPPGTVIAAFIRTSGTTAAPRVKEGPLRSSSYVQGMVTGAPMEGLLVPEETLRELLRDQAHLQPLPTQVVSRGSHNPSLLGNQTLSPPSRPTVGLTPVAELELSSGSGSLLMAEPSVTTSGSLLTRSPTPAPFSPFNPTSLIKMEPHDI
How it was run: as §1

ELK4 = biological target: T3, ELK4 (Homo sapiens, UniProt P28324-2 1-405); conditions: protein: recombinant; tags: N-terminal GST; dsDNA, one strand shown
T3 sequence: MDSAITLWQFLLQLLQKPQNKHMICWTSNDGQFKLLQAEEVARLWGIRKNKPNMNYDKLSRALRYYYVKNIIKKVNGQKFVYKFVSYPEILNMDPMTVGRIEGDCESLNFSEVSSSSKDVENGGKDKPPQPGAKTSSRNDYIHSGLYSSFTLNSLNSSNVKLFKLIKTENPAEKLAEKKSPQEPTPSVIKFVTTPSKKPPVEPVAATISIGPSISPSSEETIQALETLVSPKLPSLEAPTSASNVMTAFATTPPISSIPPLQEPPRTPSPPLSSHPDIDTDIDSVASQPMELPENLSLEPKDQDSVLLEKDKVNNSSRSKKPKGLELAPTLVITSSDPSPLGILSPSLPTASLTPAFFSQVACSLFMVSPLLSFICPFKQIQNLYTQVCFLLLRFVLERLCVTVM
How it was run: as §1

ETV2 = biological target: T4, ETV2 (Homo sapiens, UniProt O00321 1-342); conditions: protein: recombinant; tags: N-terminal GST; dsDNA, one strand shown
T4 sequence: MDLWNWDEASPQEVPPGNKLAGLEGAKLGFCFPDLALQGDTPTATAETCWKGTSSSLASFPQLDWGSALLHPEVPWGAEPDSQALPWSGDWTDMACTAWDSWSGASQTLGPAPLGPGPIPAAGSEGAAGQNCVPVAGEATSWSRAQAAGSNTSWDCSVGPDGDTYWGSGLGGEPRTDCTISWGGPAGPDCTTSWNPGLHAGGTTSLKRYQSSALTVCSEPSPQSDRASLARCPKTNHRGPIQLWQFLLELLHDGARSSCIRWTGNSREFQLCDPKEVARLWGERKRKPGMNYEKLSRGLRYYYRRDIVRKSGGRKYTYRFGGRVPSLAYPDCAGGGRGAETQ
How it was run: as §1

ELF3 = biological target: T5, ELF3 (Homo sapiens, UniProt P78545 1-371); conditions: protein: recombinant; tags: N-terminal GST; dsDNA, one strand shown
T5 sequence: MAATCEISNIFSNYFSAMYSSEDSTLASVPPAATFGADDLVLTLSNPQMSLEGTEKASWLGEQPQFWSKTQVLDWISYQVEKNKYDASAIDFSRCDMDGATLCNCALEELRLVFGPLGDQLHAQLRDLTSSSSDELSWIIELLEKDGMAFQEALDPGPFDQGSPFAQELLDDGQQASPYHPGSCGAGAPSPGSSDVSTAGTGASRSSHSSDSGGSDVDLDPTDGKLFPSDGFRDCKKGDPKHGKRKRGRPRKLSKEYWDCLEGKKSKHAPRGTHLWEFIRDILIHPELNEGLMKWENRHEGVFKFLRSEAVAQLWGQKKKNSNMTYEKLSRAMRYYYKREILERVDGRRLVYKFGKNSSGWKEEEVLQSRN
How it was run: as §1

CRX = CRX (Homo sapiens, UniProt O43186 1-299); conditions: protein: recombinant; tags: N-terminal GST; dsDNA, one strand shown
Chain of CRX (O43186 whole entry): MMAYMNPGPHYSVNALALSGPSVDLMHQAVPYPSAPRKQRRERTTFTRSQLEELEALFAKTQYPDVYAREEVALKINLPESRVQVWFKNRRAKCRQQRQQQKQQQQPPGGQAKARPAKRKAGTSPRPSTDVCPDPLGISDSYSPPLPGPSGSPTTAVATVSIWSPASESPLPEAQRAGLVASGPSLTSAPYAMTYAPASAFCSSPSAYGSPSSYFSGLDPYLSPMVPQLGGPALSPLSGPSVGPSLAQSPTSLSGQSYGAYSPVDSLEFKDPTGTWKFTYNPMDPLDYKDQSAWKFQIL
How it was run: as §1

ETV1 = ETV1 (Homo sapiens, UniProt P50549 1-477); conditions: protein: recombinant; tags: N-terminal GST; dsDNA, one strand shown
Chain of ETV1 (P50549 whole entry): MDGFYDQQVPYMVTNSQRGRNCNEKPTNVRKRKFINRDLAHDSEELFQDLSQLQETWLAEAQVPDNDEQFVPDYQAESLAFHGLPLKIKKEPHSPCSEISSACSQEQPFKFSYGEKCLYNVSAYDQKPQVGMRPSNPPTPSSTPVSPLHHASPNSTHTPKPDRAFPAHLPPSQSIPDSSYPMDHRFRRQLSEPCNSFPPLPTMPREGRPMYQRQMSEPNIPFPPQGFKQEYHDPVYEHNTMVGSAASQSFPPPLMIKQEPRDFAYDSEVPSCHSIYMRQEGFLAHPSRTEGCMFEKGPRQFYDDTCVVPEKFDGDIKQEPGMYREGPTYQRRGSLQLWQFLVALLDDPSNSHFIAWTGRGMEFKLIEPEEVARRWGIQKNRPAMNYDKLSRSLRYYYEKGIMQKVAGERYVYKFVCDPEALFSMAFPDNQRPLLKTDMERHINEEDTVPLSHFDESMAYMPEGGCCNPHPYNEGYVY
How it was run: as §1

ERF = biological target: T6, ERF (Homo sapiens, UniProt P50548 1-548); conditions: protein: recombinant; tags: N-terminal GST; dsDNA, one strand shown
T6 sequence: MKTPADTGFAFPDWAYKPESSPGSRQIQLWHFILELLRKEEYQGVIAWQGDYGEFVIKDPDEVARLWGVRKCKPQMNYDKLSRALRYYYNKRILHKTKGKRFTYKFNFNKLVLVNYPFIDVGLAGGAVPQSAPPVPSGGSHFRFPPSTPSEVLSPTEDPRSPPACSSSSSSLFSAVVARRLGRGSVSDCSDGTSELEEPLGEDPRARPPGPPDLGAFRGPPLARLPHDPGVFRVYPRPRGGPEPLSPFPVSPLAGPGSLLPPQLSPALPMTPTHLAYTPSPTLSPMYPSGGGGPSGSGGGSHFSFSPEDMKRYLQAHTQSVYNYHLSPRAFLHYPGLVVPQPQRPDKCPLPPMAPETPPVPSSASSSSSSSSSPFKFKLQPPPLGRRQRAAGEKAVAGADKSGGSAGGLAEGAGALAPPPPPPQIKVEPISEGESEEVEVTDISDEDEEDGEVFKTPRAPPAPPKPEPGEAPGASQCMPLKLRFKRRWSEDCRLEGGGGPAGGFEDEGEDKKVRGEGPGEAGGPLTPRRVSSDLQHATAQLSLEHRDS
How it was run: as §1

ETV3L = biological target: T7, ETV3L (Homo sapiens, UniProt Q6ZN32 1-361); conditions: protein: recombinant; tags: N-terminal GST; dsDNA, one strand shown
T7 sequence: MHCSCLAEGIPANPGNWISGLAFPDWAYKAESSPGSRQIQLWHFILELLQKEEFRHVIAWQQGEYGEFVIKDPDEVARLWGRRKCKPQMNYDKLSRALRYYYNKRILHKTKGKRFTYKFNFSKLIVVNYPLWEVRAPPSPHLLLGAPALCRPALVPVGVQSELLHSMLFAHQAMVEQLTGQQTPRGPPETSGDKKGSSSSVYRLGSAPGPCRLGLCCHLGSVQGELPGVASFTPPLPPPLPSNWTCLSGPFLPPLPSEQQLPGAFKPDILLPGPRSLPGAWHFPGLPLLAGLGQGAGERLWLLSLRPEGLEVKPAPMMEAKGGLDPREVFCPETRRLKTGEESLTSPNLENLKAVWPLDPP
How it was run: as §1

ETS2 = biological target: T8, ETS2 (Homo sapiens, UniProt P15036 1-469); conditions: protein: recombinant; tags: N-terminal GST; dsDNA, one strand shown
T8 sequence: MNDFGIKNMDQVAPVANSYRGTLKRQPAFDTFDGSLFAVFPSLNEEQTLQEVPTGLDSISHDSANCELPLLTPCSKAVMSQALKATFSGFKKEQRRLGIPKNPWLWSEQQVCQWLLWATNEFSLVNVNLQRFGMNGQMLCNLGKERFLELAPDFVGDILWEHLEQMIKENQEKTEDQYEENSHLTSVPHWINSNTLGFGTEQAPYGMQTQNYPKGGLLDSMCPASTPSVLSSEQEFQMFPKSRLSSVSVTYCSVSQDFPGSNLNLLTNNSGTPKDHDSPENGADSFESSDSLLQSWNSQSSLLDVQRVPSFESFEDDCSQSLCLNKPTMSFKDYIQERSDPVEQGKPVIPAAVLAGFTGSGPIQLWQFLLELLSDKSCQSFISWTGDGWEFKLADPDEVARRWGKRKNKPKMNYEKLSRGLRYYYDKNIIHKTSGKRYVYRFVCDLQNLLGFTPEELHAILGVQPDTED
How it was run: as §1

SPDEF = biological target: T9, SPDEF (Homo sapiens, UniProt O95238 1-335); conditions: protein: recombinant; tags: N-terminal GST; dsDNA, one strand shown
T9 sequence: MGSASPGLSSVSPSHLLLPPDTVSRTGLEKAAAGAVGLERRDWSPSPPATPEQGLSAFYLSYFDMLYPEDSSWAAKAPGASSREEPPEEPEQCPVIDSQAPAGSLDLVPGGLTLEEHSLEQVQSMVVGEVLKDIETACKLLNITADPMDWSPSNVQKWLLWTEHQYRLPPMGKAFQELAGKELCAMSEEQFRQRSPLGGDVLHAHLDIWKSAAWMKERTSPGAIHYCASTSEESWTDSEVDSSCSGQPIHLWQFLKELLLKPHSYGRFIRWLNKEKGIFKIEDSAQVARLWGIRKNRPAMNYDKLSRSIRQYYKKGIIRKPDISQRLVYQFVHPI
How it was run: as §1

ETV7 = biological target: T10, ETV7 (Homo sapiens, UniProt Q9Y603 1-341); conditions: protein: recombinant; tags: N-terminal GST; dsDNA, one strand shown
T10 sequence: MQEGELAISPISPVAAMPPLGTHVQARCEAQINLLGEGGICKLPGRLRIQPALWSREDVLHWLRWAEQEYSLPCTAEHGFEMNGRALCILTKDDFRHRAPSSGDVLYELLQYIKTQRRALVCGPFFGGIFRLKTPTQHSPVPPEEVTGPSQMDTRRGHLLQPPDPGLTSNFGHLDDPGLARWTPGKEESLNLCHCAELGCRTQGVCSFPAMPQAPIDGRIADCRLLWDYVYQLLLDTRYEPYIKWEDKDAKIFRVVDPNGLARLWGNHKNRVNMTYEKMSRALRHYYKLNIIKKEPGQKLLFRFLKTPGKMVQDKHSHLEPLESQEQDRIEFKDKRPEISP
How it was run: as §1

ELF5 = biological target: T11, ELF5 (Homo sapiens, UniProt Q9UKW6-2 1-255); conditions: protein: recombinant; tags: N-terminal GST; dsDNA, one strand shown
T11 sequence: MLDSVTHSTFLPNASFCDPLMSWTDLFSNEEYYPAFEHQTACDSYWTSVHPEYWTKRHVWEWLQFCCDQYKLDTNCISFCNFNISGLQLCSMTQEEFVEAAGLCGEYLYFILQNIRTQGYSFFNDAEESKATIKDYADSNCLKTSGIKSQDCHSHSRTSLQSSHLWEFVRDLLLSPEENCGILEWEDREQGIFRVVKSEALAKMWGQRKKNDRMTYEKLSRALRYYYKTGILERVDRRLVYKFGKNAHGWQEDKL
How it was run: as §1

ETV3 = biological target: T12, ETV3 (Homo sapiens, UniProt P41162-2 1-143); conditions: protein: recombinant; tags: N-terminal GST; dsDNA, one strand shown
T12 sequence: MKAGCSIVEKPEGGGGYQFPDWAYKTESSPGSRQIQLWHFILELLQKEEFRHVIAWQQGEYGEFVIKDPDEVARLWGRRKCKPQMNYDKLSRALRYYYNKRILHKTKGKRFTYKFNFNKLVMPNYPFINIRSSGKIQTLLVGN
How it was run: as §1

ETV6 = ETV6 (Homo sapiens, UniProt P41212 1-452); conditions: protein: recombinant; tags: N-terminal GST; dsDNA, one strand shown
Chain of ETV6 (P41212 whole entry): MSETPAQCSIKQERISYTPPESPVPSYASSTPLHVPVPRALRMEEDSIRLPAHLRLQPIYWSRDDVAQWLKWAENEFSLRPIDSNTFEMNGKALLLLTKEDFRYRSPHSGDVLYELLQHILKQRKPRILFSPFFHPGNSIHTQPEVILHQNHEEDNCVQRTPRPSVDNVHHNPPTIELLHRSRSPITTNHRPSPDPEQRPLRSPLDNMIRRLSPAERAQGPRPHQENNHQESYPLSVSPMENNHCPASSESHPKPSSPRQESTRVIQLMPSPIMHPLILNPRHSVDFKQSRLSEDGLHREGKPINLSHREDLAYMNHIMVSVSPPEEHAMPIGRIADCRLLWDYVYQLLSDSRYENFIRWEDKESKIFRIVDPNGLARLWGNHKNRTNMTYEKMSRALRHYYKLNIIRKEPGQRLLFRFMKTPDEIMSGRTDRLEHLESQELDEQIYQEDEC
How it was run: as §1

For ACAATC, the binding signal (FEV) was 1.11 fold enrichment (6-mer frequency, TF over GST control), the binding signal (ETV5) was 1.1 fold enrichment (6-mer frequency, TF over GST control) and the binding signal (HSF1) was 1.43 fold enrichment (6-mer frequency, TF over GST control). The binding signal (SPIC) was 1.17 fold enrichment (6-mer frequency, TF over GST control), the binding signal (ELF4) was 1.11 fold enrichment (6-mer frequency, TF over GST control) and the binding signal (ELK4) was 1.15 fold enrichment (6-mer frequency, TF over GST control). The binding signal (ETV2) was 1.18 fold enrichment (6-mer frequency, TF over GST control), the binding signal (ELF3) was 1.29 fold enrichment (6-mer frequency, TF over GST control) and the binding signal (CRX) was 1.36 fold enrichment (6-mer frequency, TF over GST control). The binding signal (ETV1) was 1.16 fold enrichment (6-mer frequency, TF over GST control), the binding signal (ERF) was 1.2 fold enrichment (6-mer frequency, TF over GST control) and the binding signal (ETV3L) was 1.14 fold enrichment (6-mer frequency, TF over GST control). For the same sequence, the binding signal (ETS2) was 1.17 fold enrichment (6-mer frequency, TF over GST control), the binding signal (SPDEF) was 1.16 fold enrichment (6-mer frequency, TF over GST control) and the binding signal (ETV7) was 1.16 fold enrichment (6-mer frequency, TF over GST control). For the same sequence, the binding signal (ELF5) was 1.19 fold enrichment (6-mer frequency, TF over GST control), the binding signal (ETV3) was 1.14 fold enrichment (6-mer frequency, TF over GST control) and the binding signal (ETV6) was 1.12 fold enrichment (6-mer frequency, TF over GST control).
